Inconclusive results are not listed. The source made the active and inactive calls. The call rests on the fitted dose curve; in most records, active means well fitted cell-killing curve with a large enough effect; inconclusive means small, poorly fitted or top-dose-only effect, or effect the other way; inactive means no such curve, though single readings can be large or run the other way.

For eleven compounds, Potency and viability, % of control results are on record in PubChem BioAssay (NCATS).
Potency means the concentration at half of the fitted maximal effect.

The nature of this assay: Viability qHTS for spleen associated tyrosine kinase inhibitor (SYKi) drug resistant MV4-11 cells (AID 1963824). Further: nearly all actives have a fitted effect of over 35% in size. The following applies: SYKi-resistant MV4-11 viability, CellTiter-Glo, 72 h; series mostly up to 45 µM. The method, boiled down: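 SYK-inhibitor-resistant MV4-11 AML cells were seeded at 500 per well onto compound and cultured 72 hours (37 °C, 5% CO2). CellTiter-Glo was then added, and after 10 min at room temperature, luminescence gave viability.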
For `C#Cc1cccc(Nc2ncnc3cc(OC)c(OC)cc23)c1`, the Potency was 1.64 µM (active). In the case of `COc1cc(OCc2cccc(-c3ccccc3)c2C)cc(OC)c1CN1CCCC[C@H]1C(=O)O`, the Potency was 8.33 µM (active). Still for that read-out and setting: the figure for `COc1ccc(Cl)cc1NC(=O)Nc1cc(C)nc2ccccc12` is 14.6 µM (active); for `OC[C@H]1O[C@@H](Oc2cc(O)cc(-c3cc4ccc(O)cc4o3)c2)[C@H](O)[C@@H](O)[C@@H]1O` it is 4.47 µM (active); for `CC(C)n1nc(C#Cc2ccccc2)c2c(N)ncnc21` it is 8.2 µM (active).

As for `COc1cccc2c1CCC[C@H]2CN(C)CCc1ccc2ccoc2c1`, the Potency is 23.1 µM (active). Consider `CC1(C)CCC2(C(=O)OC3OCC(O)C(O)C3O)CCC3(C)C(=CCC4C5(C)CC(O)C(OC6OC(COC7OCC(O)C(O)C7O)C(O)C(O)C6O)C(C)(C)C5CCC43C)C2C1` (stereo unspecified), for which the viability, % of control is 78.5% [at 9.25 µM] (inactive).

Regarding `CCCCCCCCCCCCCC#CC(=O)[C@@H]1COC(C)(C)N1C(=O)OC(C)(C)C`, the Potency entry was “inactive”. The same measure, in the same setting: the entry for `CC(=O)OC1C(C)C2C(OC3OC(CO)C(O)C(O)C3O)OC=C(C(=O)O)C2C1OC(=O)c1ccccc1` (stereo unspecified) is “inactive”. On the same count and under the same terms, the entry for `N#C[C@@H]1C[C@H](F)CN1C(=O)CNC1[C@H]2CN(C(=O)c3ccc(F)cc3)C[C@@H]12` (stereo partly specified) is “inactive”; for `COC1=CC(=O)C[C@@H](C)[C@]12Oc1cc(OC)cc(OC)c1C2=O` it is “inactive”.
